High-throughput results deposited in PubChem BioAssay by National Center for Advancing Translational Sciences (NCATS).
TDP1 cell noCPT: qHTS for Inhibitors of human tyrosyl-DNA phosphodiesterase 1 (TDP1): qHTS in cells in absence of CPT; Potency, µM (top dose mostly 46.2 µM), for the others: at the highest dose activity change, negative = growth inhibition, actives largely listed as inhibitors; 420,000 tested, 15% active; DT40 Tdp1-/- hTDP1 cells, no CPT, ATP luminescence, 48 h; note: potency is the fitted concentration of half-maximal effect; % is set by controls: 0 for no effect and ±100 for the full control effect; nearly all actives have a fitted effect of over 55% in size
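Luminescent ATP content (CellTiter-Glo) served as the growth readout. Knockout chicken DT40 cells expressing human TDP1 were exposed to compounds without camptothecin for a minimum 48 hr at 37 °C.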
SW480 rereplic: A quantitative high throughput screen for small molecules that induce DNA re-replication in SW480 colon adenocarcinoma cells; SW480 DNA re-replication, Hoechst DNA content imaging, 48 h; Potency, µM (titrated, usually from 46.1 µM), inactives show at the highest dose re-replication activation, hits mostly activators; 340,000 tested, 1.8% active; AID 624297, 2012; note: potency is the fitted concentration of half-maximal effect; % of control where 0% means no effect; nearly all actives have a fitted effect of over 55% in size
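Compounds, transferred as 23 nL by pin tool, were incubated with cells for 48 hr; DNA content per nucleus was then quantified by Hoechst staining and fluorescence plate imaging.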
MCF10A rerep: A quantitative high throughput screen for small molecules that induce DNA re-replication in MCF 10a normal breast cells; MCF 10A DNA re-replication, Hoechst nuclear intensity, 48 h; Potency, µM (doses to about 46.1 µM), inactives show top-dose activity, positive = re-replication, usual class: activators; 350,000 tested, 2.9% active; note: potency is the fitted concentration of half-maximal effect; % of control where 0% means no effect; nearly all actives have a fitted effect of over 50% in size
IL1B secr inh: qHTS for Inhibitors of Inflammasome Signaling: IL-1-beta AlphaLISA Primary Screen; THP-1 LPS/ATP IL-1B secretion, AlphaLISA, 16 h; hits give low values; activity change, % at 57.5 µM; AID 743279, 2014; 360,000 tested, 4.7% active; in the data active = activity change below about -50%; inconclusive = mostly about -30% to -49%; note: % is set by controls: 0 for no effect and ±100 for the full control effect
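THP-1 cells pretreated 1 hr with compounds (up to 57.5 uM final), then stimulated with LPS (250 ng/mL final) plus ATP (1.25 mM final); secreted IL-1B measured by AlphaLISA after 16 hr, decreased signal indicating inhibition.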
BCR signal inh: qHTS Assay to Find Inhibitors of Chronic Active B-Cell Receptor Signaling; Potency, µM (titrated, usually from 46.1 µM), for the others: at the top dose activity change, negative = inhibition, actives largely listed as inhibitors; ABC-DLBCL IkBa-CBG/CBR reporter, luminescence ratio, 4 h; AID 493014, 2011; 340,000 tested, 0.05% active; active = well fitted inhibition curve with a large enough effect in the signal ratio, with a control signal flat, not every such curve was filed as active; inconclusive = small, poorly fitted or top-dose-only effect, or effect the other way, or a change in a side signal; the % refers to the signal ratio;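 note: potency is the fitted concentration of half-maximal effect; plate controls were basal doxycycline-induced cells for no effect and cells given 10 µM MG132 for full effect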
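Concentration-response series (up to 46 uM) were applied to TMD8 dual-reporter cells for 4 h at 37C with doxycycline. Green/red ratio, after filter-overlap correction, defined %Activity; red signal alone was normalised to basal cells and zero luminescence.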
TDP1 cell CPT: qHTS for Inhibitors of human tyrosyl-DNA phosphodiesterase 1 (TDP1): qHTS in cells in presence of CPT | AID 686979, 2013 | chicken DT40 Tdp1-/-;hTDP1 cells + 20 nM CPT, ATP luminescence, 48 h | 420,000 tested, 12% active | Potency, µM (highest dose often 46.2 µM), inactives show at the top dose activity change, negative = growth inhibition, actives largely listed as inhibitors; note: potency is the fitted concentration of half-maximal effect; % is set by controls: 0 for no effect and ±100 for the full control effect; nearly all actives have a fitted effect of over 55% in size
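Chicken DT40 Tdp1-/- cells stably complemented with human TDP1 were seeded at 400 cells/well in medium containing 20 nM camptothecin, exposed to pin-transferred compounds, and grown at 37 °C for at least 48 hr. Viability was read as ATP luminescence.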
Numbers without * were called inactive; ? = inconclusive; nt = not tested or not shown; [ ] = another dose, or the depositor's remark. The list is not random: actives were taken first. Their share in the collection is about 19%. Unless noted, calls come from the whole dose curve; as a rule, active = well fitted curve in the direction sought with a large enough effect; inconclusive = small, poorly fitted or top-dose-only effect, or another doubt; inactive = no such curve, though single readings can be large; an effect the other way counts as inactive or inconclusive.

SMILES | TDP1 cell noCPT | SW480 rereplic | MCF10A rerep | IL1B secr inh | BCR signal inh | TDP1 cell CPT
O=C(NCc1ccccn1)c1cc(Cl)ccc1OCc1ccccc1 | ? | -3% | -1% | -53* | ? | ?
Cc1ccc(C(=O)N2CCN(c3ccc(F)cc3)CC2)cc1NC(=O)c1nsc2ccccc12 | 21µM* | nt | nt | nt | nt | 16µM*
O=C(c1ccco1)N1CCN=C1SCc1cccnc1 | 4% | 1%[9.22 µM] | -3% | -4 | -2% | -5%
CCN(CC)S(=O)(=O)c1ccc(N2CCOCC2)c(NC(=O)Cc2cccc3ccccc23)c1 | 16µM* | -7% | -3% | -1 | ? | ?
CCN(CC)C(=O)c1sc2c(c1C)c(=O)n(-c1ccc(Cl)c(Cl)c1)c(=O)n2Cc1cc(=O)n2ccccc2n1 | ? | nt | nt | nt | -3% | -13%
O=C(NCCSc1c[nH]c2ccccc12)c1ccc(Br)o1 | ? | 5% | 15% | -10 | -16% | 5%
CN(CC(=O)Nc1cc(Cl)ccc1-n1cncn1)Cc1ccccc1N1CCOCC1 | ? | nt | nt | 3 | nt | 23µM*
O=C(Nc1ccccc1)c1nnsc1S(=O)c1ccc(Cl)cc1 (stereo not drawn) | 0.82µM* | 23µM* | ? | -107* | ? | 0.58µM*
COC(=O)c1sccc1NC(=O)c1cc2c(s1)CCCC2 | 10µM* | 19% | ? | 11 | 8% | -19%
CCCc1cc(=O)[nH]c(SCC(=O)Nc2cc(S(=O)(=O)N3CCCCC3)ccc2C)n1 | 13% | -4% | -2% | 0 | 1% | -20%
O=C(COC(=O)Cc1c(F)cccc1Cl)NC(=O)c1ccccc1 | -23% | -5% | 2% | 0 | ? | -2%
CC1Cc2cc(S(=O)(=O)CCC(=O)Nc3ccc(F)cc3Cl)ccc2N1C(=O)C1CC1 (stereo not drawn) | 13µM* | nt | nt | nt | nt | 23µM*
Cc1ccc(NC(=O)COC(=O)C(NS(=O)(=O)c2ccc(Cl)cc2)C(C)O)c(Br)c1 (stereo not drawn) | -20% | 183% | 10% | 2 | -5% | -11%
COc1ccc(CCNCc2cc(C)n(-c3ccc(OC)cc3)c2C)cc1 | ? | -4% | 8% | -29 | 0% | 16µM*
Cc1coc2cc3oc(=O)c(CCC(=O)NCc4ccccc4Cl)c(C)c3cc12 | -2% | nt | nt | nt | nt | -19%
CCn1c(CN2CCC(C)CC2)nc2cc(NC(=O)c3cccc([N+](=O)[O-])c3)ccc21 | 23µM* | nt | nt | nt | nt | 15µM*
Cn1cnc([N+](=O)[O-])c1Sc1ccc(Br)cc1 | ? | ? | 6.5µM* | ? | ? | ?
Cc1[nH]c(C)c(S(=O)(=O)N2CCN(c3ccccc3F)CC2)c1C(=O)N1CCCCC1 | -19% | 5% | 5% | 0 | 3% | ?
O=C1CCCc2cc(S(=O)(=O)N3CCC(C(=O)NCc4ccccc4)CC3)ccc2N1 | ? | 0% | -20% | 38 | 2% | 8%
COc1ccc(C(=O)/C=C/c2ccc(O)cc2)c2c1CC(O)C(C)(C)O2 (stereo not drawn) | 16µM* | 14% | 97% | -93* | ? | ?
CCc1ccc(OCCn2c(C3CC(=O)N(Cc4ccc(F)cc4)C3)nc3ccccc32)cc1 (stereo not drawn) | 12µM* | nt | nt | nt | nt | 21µM*
Cc1ccn(C(=O)c2ccc(NC(=O)C3CC3)cc2)n1 | ? | -14% | 7% | 16 | ? | -7%
Cc1ccc(CCNC(=O)c2cn(C)c3ccc(S(=O)(=O)N4CCC(C)CC4)cc3c2=O)cc1 | ? | nt | nt | nt | nt | -1%
CN(C)c1ccc(/C=C/C#N)cc1 | -16% | -8% | -3% | -3 | ? | -14%
O=C(Nc1nc(-c2ccccn2)cs1)C1CCCC1 | 5.2µM* | 4% | -2% | -71* | ? | 2.9µM*
SMILES | TDP1 cell noCPT | SW480 rereplic | MCF10A rerep | IL1B secr inh | BCR signal inh | TDP1 cell CPT
O=C(CSCC(=O)NN=Cc1ccccc1O)NN=Cc1ccccc1O | 5.8µM* | ? | 15µM* | 38 | nt | 5.8µM*
CCCCCNC(=O)C(c1ccc(OC)cc1)n1c(=O)c(-c2cc3ccccc3[nH]2)nc2ccccc21 (stereo not drawn) | ? | nt | nt | 21 | nt | ?
Cc1ccc(/C=N\NC(=O)/C(=C\Nc2nccc(C)n2)NC(=O)c2ccccc2)cc1 | -26% | 4% | 0% | -2 | -3% | -30%
CCOC(=O)c1c(C)[nH]c(C)c1C(=O)COC(=O)c1cc2ccccc2cc1O | 16µM* | ? | ? | -67* | ? | ?
CCOc1cc(C(=S)N2CCCC2)ccc1OC | 8% | -3% | 1% | 5 | -6% | 13%
CCN1CCN(C(=S)Nc2cc(S(=O)(=O)N(CC)CC)ccc2C)CC1 | ? | -2% | 1% | 23 | 1% | ?
O=C(CNc1ccc2c(c1)OCO2)N/N=C\c1cn(Cc2ccc(F)cc2)c2ccccc12 | nt | -2% | 21µM* | nt | ? | nt
COc1ccc(-c2nc(CCNC(=O)c3ccccc3)cs2)cc1OC | 23µM* | nt | nt | nt | nt | 23µM*
CC(C)c1ccc(NS(=O)(=O)c2ccc3[nH]cc(C(=O)N4CCCC4)c(=O)c3c2)cc1 | 3% | nt | nt | nt | nt | 8%
CCOc1[nH]n(-c2ccccc2)c(=O)c1C=Nc1ccc(Cl)cc1 | 15µM* | -17% | 7% | 0 | 0% | ?
OC[C@@H]1CN(Cc2ccc3c(c2)OCO3)C[C@H](n2cnc3c(N4CCOCC4)ncnc32)O1 | -7% | nt | nt | 3 | nt | -15%
CCCOc1ccc([N+](=O)[O-])cc1C1NC(=S)NC(c2ccccc2)=C1C(=O)OCC (stereo not drawn) | 21µM* | ? | 13% | -29 | 7% | ?
NC(=O)NC(=O)C(c1ccccc1)N1CCN(S(=O)(=O)Cc2ccccc2)CC1 (stereo not drawn) | -5% | -4% | ? | 3 | ? | -3%
O=C(CSCc1ccccc1)N/N=C/c1cc2c(cc1Br)OCO2 | 18µM* | nt | 14% | 0 | ? | -74%
COc1cccc(C(=O)N2CCC2(C)C(=O)O)c1 (stereo not drawn) | 1% | nt | nt | 0 | nt | -14%
